According to the supplement of paper PMC7156485:
± gives the standard deviation of the averaged measurements.

Tests used:
Conditions in all cases: concentration: 10 µM; 24 h
HCC1569 [1] = assay: cell number relative to DMSO (% of DMSO); higher = more cells (less growth inhibition / toxicity)
In short: (§1)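 Compounds were applied at 10 µM for 24 h at 37 °C, in triplicate, to HCC1569 and TDF cells. The cells were then fixed and stained for H1.0, and nuclei were counterstained with DAPI. Nuclear H1.0 intensity or cell number is reported relative to the plate control as a percent, taking the median of replicates. Smoothing for positional effects was applied to HCC1569 values only.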

TDF [2] = assay: as above
In short: as §1

TDF [3] = assay: H1.0 immunofluorescence intensity relative to DMSO (% of DMSO); higher = stronger H1.0 induction, active = 120 or more
In short: as §1

HCC1569 [4] = assay: H1.0 immunofluorescence intensity relative to DMSO (% of DMSO); higher = stronger H1.0 induction, active = 140 or more
In short: as §1
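For H1.0 immunofluorescence intensity relative to DMSO in this document: TDF is a line of transformed human dermal fibroblasts of mesenchymal origin.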
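For cell number relative to DMSO in this document: TDF denotes transformed human dermal fibroblasts of mesenchymal origin.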

Row | Structure (SMILES) | cell number (HCC1569 [1]) | cell number (TDF [2]) | H1.0 immunofluorescence intensity (TDF [3]) | H1.0 immunofluorescence intensity (HCC1569 [4])
1 | COc1ccc(CNC(=O)Nc2ncc([N+](=O)[O-])s2)cc1 [GSK-3b Inhibitor VIII] | 91 | 106 | 96.6 (inactive) | 128 (inactive)
2 | CNc1ncnc2c1ncn2C1CC(OP(=O)([O-])O)C(COP(=O)([O-])O)O1.[NH4+].[NH4+] (stereo unspecified) | 104 | 100 | 95 (inactive) | 92.4 (inactive)
3 | CC(=O)OCC(=O)C1(O)CCC2C3CCC4=CC(=O)CCC4(C)C3C(O)CC21C (stereo unspecified) [Hydrocortisone 21-acetate] | 99.8 | 104 | 78 (inactive) | 109 (inactive)
4 | CCCCCCC=CC=CCCCCCCCC(=O)O [9(Z), 11(Z)-octadecadienoic acid] | 99.8 | 108 | 107 (inactive) | 103 (inactive)
5 | Cc1cc(C(C)(C)C)c(O)c(C)c1CC1=NCCN1.Cl [Oxymetazoline.HCl] | 102 | 97.8 | 98.5 (inactive) | 98.2 (inactive)
6 | CCCCCCCCCCCCCCCCCC(=O)OC(CC(=O)O)C[N+](C)(C)C.[Cl-] (racemic) [DL-Stearoylcarnitine chloride] | 101 | 84.3 | 136 (active) | 114 (inactive)
7 | Brc1c(Br)c(Br)c2n[nH]nc2c1Br [TBB - 4,5,6,7-Tetrabromobenzotriazole] | 104 | 96.4 | 99.2 (inactive) | 104 (inactive)
8 | O=C1C(SCCO)=C(SCCO)C(=O)c2ccccc21 [2,3-bis[(2-hydroxyethyl)sulfanyl]naphthoquinone] | 36.5 | 84.6 | 103 (inactive) | 446 (active)
9 | O=C(CCN1CCN(C(=O)OCc2cc(Cl)cc(Cl)c2)CC1)c1ccc2[nH]c(=O)oc2c1 | 70.5 | 104 | 87.1 (inactive) | 168 (active)
10 | O=c1cc(-c2ccccc2)oc2cc(O)c(O)cc12 [6,7-Dihydroxyflavone] | 102 | 96.3 | 98.5 (inactive) | 101 (inactive)
11 | Cl.Cl.c1cnc(N2CCN(Cc3ccc4c(c3)OCO4)CC2)nc1 [Piribedil.2HCl] | 100 | 98.2 | 92 (inactive) | 107 (inactive)
12 | CC(C(O)c1ccc(O)cc1)N1CCC(Cc2ccccc2)CC1.CC(C(O)c1ccc(O)cc1)N1CCC(Cc2ccccc2)CC1.O=C(O)C(O)C(O)C(=O)O (stereo unspecified) [Ifenprodil tartrate] | 101 | 108 | 100 (inactive) | 96.7 (inactive)
13 | COC(=O)C1=C(C)NC(C)=C(C(=O)OCC(C)C)C1c1ccccc1[N+](=O)[O-] (stereo unspecified) [Nisoldipine] | 94.9 | 104 | 89.9 (inactive) | 116 (inactive)
14 | COc1ccc2nc(S(=O)Cc3ncc(C)c(OC)c3C)[nH]c2c1 (stereo unspecified) [Omeprazole] | 100 | 102 | 95.5 (inactive) | 111 (inactive)
15 | CC(C)c1ccc(C(=O)N=C(N)N)cc1S(C)(=O)=O [N''-[4-isopropyl-3-(methylsulfonyl)benzoyl]guanidine] | 101 | 93.4 | 99.1 (inactive) | 100 (inactive)
16 | NC1(C(=O)O)CCc2cc(C(=O)O)ccc21 (stereo unspecified) | 101 | 113 | 88.5 (inactive) | 84.5 (inactive)
17 | CC[N+](CC)(CC)CC(=O)Nc1c(C)cccc1C.[Br-] [Lidocaine N-ethyl bromide quaternary salt] | 106 | 108 | 88.4 (inactive) | 94.3 (inactive)
18 | Cc1cc(O)c2c(c1)C(=O)c1cc(O)cc(O)c1C2=O [Emodin] | 98.4 ± 1.2 | 96.8 ± 5.4 | 98.6 (inactive) | 89.8 (inactive)
19 | O=c1c(O)c(-c2ccc(O)cc2O)oc2cc(O)cc(O)c12 [Morine] | 101 | 109 | 95 (inactive) | 82.4 (inactive)
20 | CNc1ncnc2c1ncn2C1OC(CO)C(O)C1O (stereo unspecified) [N6-Methyladenosine] | 95.6 | 106 | 93.9 (inactive) | 110 (inactive)
21 | CN1C2CCC1CC(OC(=O)c1c[nH]c3ccccc13)C2.Cl (stereo unspecified) [3-Tropanyl-indole-3-carboxylate hydrochloride] | 103 | 112 | 93.4 (inactive) | 112 (inactive)
22 | C#CCN(C)Cc1ccccc1.Cl [Pargyline hydrochloride] | 114 | 105 | 91.7 (inactive) | 101 (inactive)
23 | N#Cc1c(NC(=O)c2cccc3ccccc23)sc2c1CCCC2 [JNK Inhibitor IX] | 62.6 | 9.56 | 163 (active) | 170 (active)
24 | O=C(C=Cc1ccc(O)c(O)c1)OCCc1ccccc1 | 74.8 ± 3.7 | 85.77 ± 0.57 | 93.1 (inactive) | 113 (inactive)
25 | COc1ccc(C=Cc2cc(O)cc(OC3OC(CO)C(O)C(O)C3O)c2)cc1O (stereo unspecified) [Rhapontin] | 99.2 | 104 | 96 (inactive) | 83.7 (inactive)

Row | Structure (SMILES) | cell number (HCC1569 [1]) | cell number (TDF [2]) | H1.0 immunofluorescence intensity (TDF [3]) | H1.0 immunofluorescence intensity (HCC1569 [4])
26 | CN1CCCC1c1cccnc1.Cc1ccc(C(=O)OC(C(=O)O)C(OC(=O)c2ccc(C)cc2)C(=O)O)cc1 (stereo not drawn) [(+)-Nicotine (+)-di-p-toluoyl tartrate] | 102 | 109 | 88.1 (inactive) | 99.5 (inactive)
27 | N#Cc1ccc(N2N=C3c4ccc(C(=O)O)cc4CCC3C2C2CCCC2)cc1Cl (stereo unspecified) | 101 | 110 | 85.4 (inactive) | 101 (inactive)
28 | Cc1nc2sccn2c(=O)c1CCN1CCC(=C(c2ccc(F)cc2)c2ccc(F)cc2)CC1 [Ritanserin] | 101 | 111 | 88.8 (inactive) | 105 (inactive)
29 | CC(CN(C)C)CN1c2ccccc2Sc2ccc(C#N)cc21 (stereo unspecified) | 93.5 | 90.4 | 118 (inactive) | 108 (inactive)
30 | COc1c2c(nc3ccccc13)OC(C(C)(O)CO)C2 (stereo unspecified) [Dubinidine] | 102 ± 7.2 | 104 ± 5.6 | 96.1 (inactive) | 106 (inactive)
31 | CC12CCC3c4ccc(O)cc4CCC3C1CCC2=O (stereo unspecified) [Estrone] | 102 ± 4.7 | 99.9 ± 9.3 | 96.7 (inactive) | 101 (inactive)
32 | CC1CCC2(OC1)OC1CC3C4CCC5CC(O)CCC5(C)C4CCC3(C)C1C2C (stereo unspecified) [Sarsasapogenin] | 100 | 105 | 106 (inactive) | 107 (inactive)
33 | CCC(C)C(=O)OC1CC(C)C=C2C=CC(C)C(CCC3CC(O)CC(=O)O3)C21 (stereo unspecified) [Lovastatin] | 99.4 | 80.8 | 119 (inactive) | 106 (inactive)
34 | O=C(NCCO)c1cccc(-c2cc(Nc3ccc(OC(F)(F)F)cc3)ncn2)c1 | 91.1 | 94.8 | 110 (inactive) | 119 (inactive)
35 | CC[n+]1c(C=CN(C)c2ccccc2)n(-c2ccccc2)c2ccc(-c3nc4ccccc4s3)cc21.[I-] [Akt Inhibitor IV] | 38.7 | 21.3 | 148 (active) | 66.5 (inactive)
36 | CC(C[N+](C)(C)C)OC(N)=O (stereo not drawn) [Carbamyl-beta-methylcholine] | 105 | 99.5 | 89.1 (inactive) | 108 (inactive)
37 | Cl.NCCNC(=O)c1ncsc1-c1cccc(F)c1 [Ro 41-1049 hydrochloride] | 97.5 | 90.9 | 97.4 (inactive) | 104 (inactive)
38 | CCCCCC(O)CC=C1C(=O)C=CC1CC=CCCCC(=O)O (stereo unspecified) [D12-Prostaglandin J2] | 108 | 96.8 | 103 (inactive) | 106 (inactive)
39 | CCCCCC=CCC=CC=CC=CC(O)C(O)CCCC(=O)O (stereo unspecified) | 99.8 | 100 | 99.2 (inactive) | 96.6 (inactive)
40 | COc1cc(Br)c(Nc2nc(-c3c(C)nc4ncccn34)cs2)c(Br)c1 | 61.1 | 53.8 | 108 (inactive) | 199 (active)
41 | CC(C=CC=C(C)C=CC1=C(C)C(=O)CCC1(C)C)=CC=CC=C(C)C=CC=C(C)C=CC1=C(C)C(=O)CCC1(C)C [Canthaxanthin] | 102 ± 4.6 | 104 ± 3.5 | 90 (inactive) | 106 (inactive)
42 | CN(C)CCCN1c2ccccc2CCc2ccc(Cl)cc21.Cl [Clomipramine hydrochloride] | 89.6 | 102 | 107 (inactive) | 122 (inactive)
43 | Cl.Cl.NCCC(=O)NCCc1cnc[nH]1 [Carcinine dihydrochloride] | 97.3 | 107 | 94.6 (inactive) | 88.5 (inactive)
44 | CC1(C)CC=C(c2cnc3ccccc3c2)c2cc(C(=O)Nc3ccc(C(=O)O)cc3)ccc21 | 99.8 | 99.3 | 97.3 (inactive) | 96.8 (inactive)
45 | CCCCCCCCCCCCC(=O)N1CCCCC1CNC(=O)C(N)CCCCN.Cl.Cl (stereo unspecified) | 101 | 109 | 104 (inactive) | 100 (inactive)
46 | O=C(O)C=Cc1c[nH]c2ccccc12 [3-Beta-Indoleacrylic acid] | 97.9 | 101 | 94.8 (inactive) | 95.1 (inactive)
47 | CCOc1cc2ncc(C#N)c(Nc3ccc(F)c(Cl)c3)c2cc1NC(=O)/C=C/CN(C)C | 43.6 | 10 | 177 (active) | 84.6 (inactive)
48 | O=C(Nc1ncc([N+](=O)[O-])s1)c1ccc([N+](=O)[O-])c(Cl)c1 [3-chloro-4-nitro-N-(5-nitrothiazol-2-yl)benzamide] | 84.1 | 83.6 | 108 (inactive) | 122 (inactive)
49 | Nc1ncnc2c1C(=O)N(c1ccc(C3CCC(CC(=O)O)CC3)cc1)CCO2 (stereo unspecified) | 103 | 95.7 | 99.8 (inactive) | 98.5 (inactive)
